The list is not random: actives were taken first. Their share in the collection is about 7.1%.
MCF10A rerep – DNA re-replication induction in MCF 10a cells; hit rate 2.9% among 350,000; MCF 10A DNA re-replication, Hoechst nuclear intensity, 48 h; Potency, µM (highest dose often 46.1 µM), inactives show at the highest dose activity, positive = re-replication, most hits filed as activators; AID 624296; note: % of control where 0% means no effect; nearly all actives have a fitted effect of over 50% in size
ELG1 DNA repair – ELG1-dependent DNA repair inhibition. HEK293T ELG1-luciferase reporter, luminescence, 16 h; DNA damage induced by 5-fluorouridine. Potency, µM (series often up to 46.1 µM), without a hit: at the highest dose activity change, negative = inhibition, usual class: inhibitors. hit rate 2.3% among 330,000; note: % is set by controls: 0 for no effect and ±100 for the full control effect; nearly all actives have a fitted effect of over 55% in size
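Step one: seed 2,000 cells per well. Step two: pin-transfer compound or DMSO alongside 5-fluorouridine. Step three: incubate 16 hr, 37 °C, 5% CO2. Step four: add ONE-Glo, wait 30 min, read luminescence.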
ELG1 genotox – inducers of genotoxicity in HEK293T ELG1-luciferase cells. HEK293T ELG1-luciferase reporter, luminescence, 16 h. Potency, µM (highest dose often 46 µM), for the others: top-dose activity change, positive = activation, most hits filed as activators. hit rate 1.3% among 330,000; note: % of control where 0% means no effect; nearly all actives have a fitted effect of over 60% in size
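Reporter readout depends on ELG1 protein level, which increases with genetic stress. After 16 hr compound exposure at 37 °C, luciferase activity was quantified using ONE-Glo.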
p53 reactivation – re-activators of mutant p53. H1299 p53-A138V BP100-luciferase reporter, luminescence, 24 h. hit rate 0.063% among 320,000. Potency, µM (top dose mostly 92.2 µM), without a hit: at the highest dose activity change, positive = activation, hits mostly activators; note: % of control where 0% means no effect; nearly all actives have a fitted effect of over 45% in size
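p53-null H1299 cells stably carrying temperature-sensitive p53-A138V and a BP100-luciferase reporter were pinned with compounds (4-point, 1:5 series) and held 24 hrs at 37 deg C. Luminescence was read 10 min after detection reagent.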
A-T KAP1 phos – potential ataxia-telangiectasia treatment; Potency, µM (top dose mostly 57.5 µM), for the others: at the top dose activation, actives largely listed as activators; F2112 A-T fibroblasts, KAP-1 phosphorylation AlphaLISA; neocarzinostatin DNA damage 30 min before lysis; hit rate 0.19% among 320,000; AID 485349; note: % of control where 0% means no effect; nearly all actives have a fitted effect of over 45% in size
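hTERT-immortalized A-T patient fibroblasts (F2112), 500 cells/well in OPTI-MEM, 1% FBS, got compounds for 60 min, then NCS for 30 min at 37C. Lysates were then assayed for phospho-KAP-1 by AlphaLISA (anti-pKAP1 donor, anti-KAP1 acceptor beads), 6 hr at 25C.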
SW480 rerep – induces DNA re-replication in SW480 colon adenocarcinoma cells; SW480 DNA re-replication, Hoechst DNA content imaging, 48 h; Potency, µM (doses to about 46.1 µM), for inactives: top-dose re-replication activation, most hits filed as activators; hit rate 1.8% among 340,000; AID 624297; note: % of control where 0% means no effect; nearly all actives have a fitted effect of over 55% in size
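Cells (250 per well) received 23 nL compound or DMSO by pin tool and were kept 48 hr at 37 C, 5% CO2. Nuclei were then stained with Hoechst for 40 min and scanned for DNA content.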
* = called active by the depositor. Calls come from the whole dose curve; as a rule, active = well fitted curve in the direction sought with a large enough effect; inconclusive = small, poorly fitted or top-dose-only effect, or another doubt; inactive = no such curve, though single readings can be large; an effect the other way counts as inactive or inconclusive. Potency is the fitted concentration of half-maximal effect.

For CC(C)C(=O)Nc1cccc(COc2ccccc2CN(Cc2ccccc2)C(=O)OC(C)(C)C)c1 the results were MCF10A rerep 12µM* and SW480 rerep inconclusive.
`CCN(CC)C1=N/C(=C\c2ccc(OC)cc2)C(=O)N1c1ccccc1` gave MCF10A rerep 18µM*, ELG1 DNA repair 19%, ELG1 genotox -9%, p53 reactivation -5%, A-T KAP1 phos 2% and SW480 rerep 16µM*.
For CCOC(=O)C1=C(C)Nc2ccccc2N/C1=N\S(=O)(=O)c1ccccc1 the results were MCF10A rerep 2%, ELG1 DNA repair -29%, ELG1 genotox -3%, p53 reactivation -3%, A-T KAP1 phos 1% and SW480 rerep -52%.
COC(=O)N1C(=O)[C@@](c2ccc(OC)cc2)(C(C)C)N1C(=O)OC was read as MCF10A rerep inconclusive, ELG1 DNA repair inconclusive, ELG1 genotox inconclusive, A-T KAP1 phos 12% and SW480 rerep 21µM*.
For COc1cccc(CN(C)C(=O)c2ccc(NC(=O)CC3SC(N4CCCC4)=NC3=O)cc2)c1OC (stereo unspecified) the results were MCF10A rerep 14%, ELG1 DNA repair 20%, ELG1 genotox 3%, p53 reactivation -9%, A-T KAP1 phos -3% and SW480 rerep -1%.
Screening Cc1nc2c(-c3ccccc3)c(C)nn2c(N)c1-c1ccccc1 returned MCF10A rerep inconclusive, ELG1 DNA repair inconclusive, ELG1 genotox inconclusive, p53 reactivation inconclusive and SW480 rerep 5%.
For Cc1ccc(NC(=O)COC(=O)Cc2c[nH]c3ccccc23)cc1F the results were MCF10A rerep 4%, ELG1 DNA repair 12%, ELG1 genotox 0%, p53 reactivation 1%, A-T KAP1 phos 12% and SW480 rerep 1%.
`COc1ccc(C(=O)Nc2c(N)nc[nH]c2=O)cc1` gave MCF10A rerep 1% and SW480 rerep -7%.
Screening CCCC(=O)Nc1nc2ccc(S(=O)(=O)N3CCCCC3)cc2s1 returned MCF10A rerep inconclusive, ELG1 DNA repair inconclusive, ELG1 genotox 3%, p53 reactivation 6%, A-T KAP1 phos -1% and SW480 rerep 3.7µM*.
Screening CCOc1ccccc1NC(=O)CSC1=C(C#N)C(c2ccco2)C(C(=O)Nc2nc3ccccc3s2)=C(C)N1 (stereo unspecified) returned MCF10A rerep inconclusive, ELG1 DNA repair 2%, ELG1 genotox -1%, p53 reactivation 3%, A-T KAP1 phos 3% and SW480 rerep 3.7µM*.
O=P1(O)Cc2ccccc2-c2ccccc21 was read as MCF10A rerep 2% and SW480 rerep 4%.
`Cc1ccccc1-n1c(C)cc(/C=C(\C#N)C(=O)NCC2CCCO2)c1C` (stereo unspecified) gave MCF10A rerep inconclusive, ELG1 DNA repair inconclusive, ELG1 genotox 10µM*, p53 reactivation inconclusive, A-T KAP1 phos -7% and SW480 rerep -4%.
`Cc1ccc(NC2CCCN(C(=O)CCN3CCCCO3)C2)cc1C` (stereo unspecified) gave MCF10A rerep -5%, ELG1 DNA repair 2%, ELG1 genotox 2%, p53 reactivation -2%, A-T KAP1 phos 2% and SW480 rerep -1%.
